Consider 36 molecules from paper PMC5540273 (PLoS ONE, 2017).
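Further: KINOMEscan kinase panel screen.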

The test system of the assay is CDK4. The note with it: concentration: 1 μM, replicates: in singlicate; n = 1.
For `O=C(Nc1n[nH]c2nc(-c3ccccc3O)ccc12)C1CC1` [SB-711880], the “%Inh” value came to 0%.

Consider `N#CC1(c2cccc(C(=O)Nc3cccc(Oc4ccc5nc(NC(=O)C6CC6)sc5n4)c3)c2)CC1`, for which the “%Inh” value amounted to 0%.

Turning to `Cl.Cl.NCC(NC(=O)c1cc(-c2cccnc2)c(-c2ccnc3[nH]ccc23)s1)c1ccccc1` (stereo not drawn) [GSK1323434], the “%Inh” value was determined as 79%.

In the case of `COc1cccc(C2=C(Nc3cccc(O)c3)C(=O)NC2=O)c1` [SB-390771], the “%Inh” value came out at 0%.

For the molecule `Fc1cc(Cl)ccc1Nc1ccnc2cc(-c3ccc(CN4CCSCC4)o3)ccc12` [GW560106], the “%Inh” value is listed as 53%.

In the case of `O=C(O)C(F)(F)F.O=c1[nH]ccc2nc(N[C@@H]3CCNC3)nc(Nc3ccc4c(c3)S(=O)(=O)CC4)c12` [GSK2181306], the “%Inh” value amounted to 50%.

As to `Cc1ccccc1CC(=O)N1CCc2cc(-c3cn(C)c4ncnc(N)c34)ccc21` [GSK2603346], the “%Inh” value is given as 29%.

On to `O=C(Nc1n[nH]c2nc(-c3ccccc3)ccc12)C1CC1` [SB-708999], for which the “%Inh” value is recorded as 12%.

`CN(c1ccc(NC(=O)Nc2cccc(Cl)c2)cc1)c1ccnc(N)n1.Cl` [GW830707]: the “%Inh” value worked out at 4%.

`CN(C)CCOc1ccc(-c2cc(-c3ccc(Cl)c(O)c3)c(-c3ccncc3)[nH]2)cc1.Cl.Cl` [SB-684387]: the “%Inh” value turned out to be 39%.

Consider `Cc1ccc(Nc2ccnc(Nc3ccc(C)c(F)c3)n2)cc1O.Cl` [GW582868], for which the “%Inh” value is 0%.

Turning to `CN(c1ccc(NC(=O)N2CCN(CCCN3CCOCC3)CC2)cc1)c1ccnc(Nc2ccc(CS(C)(=O)=O)cc2)n1.Cl` [GW830899], the “%Inh” value was 0%.

As to `Nc1ncnc2scc(-c3ccc(NC(=O)Cc4cc(F)ccc4F)cc3)c12.O=C(O)C(F)(F)F` [SB-731254-M], the “%Inh” value was 0%.

With `CC(C)c1nc(-c2cccc(NS(=O)(=O)c3c(F)cccc3F)c2)c(-c2ccnc(Nc3ccc(N4CCOCC4)nc3)n2)s1.Cl` [GSK1723980], the “%Inh” value was found to be 94.4%.

Consider `Cl.N#CCc1ccc(Nc2nccc(Nc3ccc(Oc4ccccc4)cc3)n2)cc1` [GW639905], for which the “%Inh” value worked out at 0%.

As to `CNc1nccc(-c2ccc3c(N)n[nH]c3c2)n1` [GSK2206003], the “%Inh” value is 31%.

Turning to `COC(=O)Nc1nc2ccc(Oc3ccc(NC(=O)Nc4cc(C(F)(F)F)ccc4F)cc3)cc2[nH]1.Cl` [GW654607], the “%Inh” value turned out to be 26%.

Turning to `O=C(O)C(F)(F)F.O=c1[nH]ccc2nc(N[C@@H]3CCNC3)nc(Nc3cc(Cl)cc(Cl)c3)c12` [GSK2188764], the “%Inh” value is 13%.

For `Cl.O=C(Nc1ccc(Oc2ccc3[nH]c(NC(=O)c4ccco4)nc3c2)cc1)Nc1cc(C(F)(F)F)ccc1F` [GW683134], the “%Inh” value is listed as 4%.

Consider `c1ccc(Oc2ccc(Nc3ccnc4cc(-c5ccc(CN6CCCCC6)o5)ccc34)cc2)nc1` [GW567143], for which the “%Inh” value is given as 18%.

For the molecule `NCCC(NC(=O)c1cc(Br)c(-c2ccnc3[nH]ccc23)s1)c1ccccc1.O=C(O)C(F)(F)F.O=C(O)C(F)(F)F` (stereo not drawn) [GSK1307810], the “%Inh” value is reported as 27%.

For `COc1ccc(NC(=O)c2ccoc2)cc1-c1ccc(C(=O)NCC2CC2)cc1` [GW810437], the “%Inh” value was found to be 15%.

For `CCn1c(-c2nonc2N)nc2c(-c3ccccc3)ncc(OCCCN)c21.O=C(O)C(F)(F)F.O=C(O)C(F)(F)F` [GSK260205], the “%Inh” value is recorded as 0%.

On to `CS(=O)(=O)c1cccc(CNc2nc(Nc3ccc4c(c3)CCC(=O)N4)ncc2C(F)(F)F)c1`, for which the “%Inh” value amounted to 6%.

As for `O=C(Nc1c(F)cccc1F)c1cc(C(=O)c2ccccc2F)c[nH]1` [GSK1326180], the “%Inh” value is on record as 14%.

For the molecule `O=C(Nc1n[nH]c2nc(-c3cccc(O)c3)ccc12)C1CC1` [SB-711805], the “%Inh” value came out at 15%.

For `Cc1ccc(O)cc1Nc1ccnc2ccc(C(C)(C)C)cc12` [GW856805], the “%Inh” value amounted to 25%.

Regarding `Cc1cccc(Nc2nc(NCCN)ncc2C(N)=O)c1` [GSK1292139], the “%Inh” value is reported as 35%.

Turning to `Cn1cc(-c2ccc3c(c2)CCN3C(=O)Cc2cc(F)cc(C(F)(F)F)c2)c2c(N)ncnc21` [GSK2635225], the “%Inh” value is recorded as 32%.

As to `CC(C)c1nc(-c2ccc(F)c(NS(=O)(=O)c3c(F)cccc3F)c2)c(-c2ccnc(Nc3ccc(N4CCOCC4)nc3)n2)s1` [GSK1804250], the “%Inh” value stood at 87%.

With `CC(C)NCC(Cc1ccccc1)NC(=O)c1cc(Br)c(-c2ccnc3[nH]ccc23)s1.Cl.Cl` (stereo not drawn) [GSK1383281], the “%Inh” value was 0%.

For the molecule `COc1cccc(CC(=O)N2CCc3cc(-c4cn(C)c5ncnc(N)c45)ccc32)c1` [GSK2608899], the “%Inh” value is 25%.

For the molecule `N#Cc1cnc2cc(-c3cnc(CNCCN4CCOCC4)s3)ccc2c1Nc1ccc(Oc2ccccc2)cc1` [GW664114], the “%Inh” value was 10%.

With `COc1cccc2c(-c3ccncc3)c(-c3ccc(F)cc3)nn12` [GW468513], the “%Inh” value amounted to 0%.

As for `COc1cccc(NC(=O)NCCNc2ccnc(Nc3ccc(F)cc3)n2)c1` [GSK1379879], the “%Inh” value is given as 0%.

On to `Nc1ncc(-c2ccc3nccc(-c4ccncc4)c3c2)cc1S(=O)(=O)N1CCCCC1` [GSK1693850], for which the “%Inh” value is 0%.
